Some test systems named below: DU-145 prostate; K-562 leukemia; MALME-3M melanoma; MDA-MB-231 breast; RXF 393 renal; SF-268 CNS; SF-295 CNS; SF-539 CNS; UACC-257 melanoma; M14 melanoma; HCT-15 colon; HT29 colon; SNB-75 CNS; SNB-19 CNS; U251 CNS; PC-3 prostate; SK-MEL-5 melanoma; UACC-62 melanoma; LOX IMVI melanoma; SK-MEL-28 melanoma.
What all share (assay): NCI-60 one-dose screen, 48 h (100 = growth as untreated, 0 = no growth, -100 = all killed)
Conditions in all cases: 10 µM unless noted

The panel holds about 83,000 compounds, 20% with a hit somewhere; the sample as a whole holds those more often.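 Testing used 96-well plates and a 48-hour single-concentration exposure. Example: -40 means 40% of the starting cells died.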 Values without a mark were called inactive. The source made the active and inactive calls. How the source made its calls: active means growth percent below 10; inactive means the rest.

On to `O=C(CSc1nc2sc3c(c2c(=O)n1-c1ccc(Cl)cc1)CCCC3)N/N=C/C=C/c1ccccc1`, for which the growth in the assay on DU-145 prostate was 26.7%; with K-562 leukemia it was 19.4%; in the assay on MALME-3M melanoma it was -97% (active); in the assay on MDA-MB-231 breast it was -69.4% (active); with RXF 393 renal, -67.1% (active); with SF-268 CNS, 55.1%. The growth in the assay on SF-295 CNS was 12%; in the assay with SF-539 CNS, -35.2% (active); in the assay on UACC-257 melanoma, 1.05% (active); with M14 melanoma, -65.9% (active); in the assay on HCT-15 colon it was -57.6% (active); with HT29 colon, -19.3% (active). Moreover, the growth is -23.2% (active) with SNB-75 CNS; 27% with SNB-19 CNS; -76.4% (active) with U251 CNS; -17.4% (active) with PC-3 prostate; -95.2% (active) with SK-MEL-5 melanoma; -79.9% (active) in the assay with UACC-62 melanoma. For the same compound, the values for the growth with LOX IMVI melanoma and with SK-MEL-28 melanoma were 31.7% and -80.1% (active), respectively.

For the compound `COc1cc(C2CC(c3cc(OC)c(OC)c(OC)c3)=Nc3c(N)nc(N)nc3N2)ccc1Oc1nc(Nc2ccc(F)cc2)nc(N(C)C)n1` (stereo not given), the growth was 70.7% in the assay on DU-145 prostate; 15.1% in the assay on K-562 leukemia; 78.6% in the assay on MALME-3M melanoma; 24.6% with MDA-MB-231 breast; 26.5% with RXF 393 renal; 63.5% in the assay on SF-268 CNS. Also, the growth in the assay on SF-295 CNS was 61.3%; in the assay on SF-539 CNS, 62%; in the assay on UACC-257 melanoma, 58.9%; in the assay on M14 melanoma, 66.5%; in the assay on HCT-15 colon, 4.98% (active); in the assay on HT29 colon, 7.02% (active). The growth was 55.9% with SNB-75 CNS; 70.7% in the assay on SNB-19 CNS; 56.4% in the assay with U251 CNS; 33.8% with PC-3 prostate; 36% in the assay on SK-MEL-5 melanoma; 83.6% in the assay with UACC-62 melanoma. In addition, the growth with LOX IMVI melanoma is 10.3%; in the assay with SK-MEL-28 melanoma it was 74%.

On to `CCCCCCCCc1ccc(C(=O)Nc2ccc(C)cc2C(=O)O)cc1`, for which the growth was 95% with DU-145 prostate; 59.4% in the assay on K-562 leukemia; 92.2% in the assay with MALME-3M melanoma; 96.9% with MDA-MB-231 breast; 110% with RXF 393 renal; 96% with SF-268 CNS. For the same compound, the growth with SF-295 CNS was 51.1%; with SF-539 CNS, 100%; with UACC-257 melanoma it was 95.8%; in the assay on M14 melanoma it was 104%; in the assay on HCT-15 colon, 53.2%; in the assay with HT29 colon, 109%. Further, the growth was 106% in the assay on SNB-75 CNS; 67.5% in the assay on SNB-19 CNS; 75.4% in the assay with U251 CNS; 66.6% in the assay with PC-3 prostate; 87.1% in the assay on SK-MEL-5 melanoma; 87.8% in the assay on UACC-62 melanoma. The growth in the assay on LOX IMVI melanoma is 89.9%; in the assay with SK-MEL-28 melanoma it was 108%.

Consider `Cc1ccccc1Nc1nnc(-c2c[nH]c3ccccc23)o1`, for which the growth in the assay with DU-145 prostate is 26.4%; in the assay on K-562 leukemia, 7.28% (active); in the assay on MALME-3M melanoma, 33.5%; in the assay on MDA-MB-231 breast, 26.9%; with RXF 393 renal it was -4.44% (active); with SF-268 CNS it was 59%. Further, the growth in the assay with SF-295 CNS is 8.71% (active); in the assay with SF-539 CNS, -25.9% (active); in the assay with UACC-257 melanoma it was 49.7%; with M14 melanoma, 6.24% (active); in the assay on HCT-15 colon, 16.8%; with HT29 colon, 2.95% (active). The growth is 26% with SNB-75 CNS; 41% in the assay on SNB-19 CNS; 11.8% in the assay with U251 CNS; 37.6% with PC-3 prostate; -17% (active) in the assay on SK-MEL-5 melanoma; 28.4% in the assay with UACC-62 melanoma. In addition, the growth was 29.1% in the assay on LOX IMVI melanoma and 61.3% with SK-MEL-28 melanoma.

Take `COc1c(B(O)O)cc(F)cc1-c1nc2c(F)cc3[nH]ncc3c2c2c1CCCC2`: the growth is 14.6% in the assay on DU-145 prostate; 38.8% with K-562 leukemia; 50.9% in the assay with MALME-3M melanoma; 3.96% (active) with MDA-MB-231 breast; -45.4% (active) in the assay on RXF 393 renal; 30.3% in the assay with SF-268 CNS. In addition, the growth with SF-295 CNS is 15.2%; with SF-539 CNS, -44% (active); in the assay on UACC-257 melanoma it was 40%; with M14 melanoma it was 38.2%; in the assay with HCT-15 colon, 4.25% (active); with HT29 colon it was 21.1%. In addition, the growth is -78.1% (active) in the assay on SNB-75 CNS; 7.54% (active) in the assay on SNB-19 CNS; 10.8% with U251 CNS; 12.8% in the assay with PC-3 prostate; 7.04% (active) with SK-MEL-5 melanoma; -7% (active) in the assay on UACC-62 melanoma. Also, the growth is -16.6% (active) in the assay on LOX IMVI melanoma and 25.7% in the assay on SK-MEL-28 melanoma.

For the compound `C=CC(=O)N1CCN(c2ccc3nc4c(nc3c2C(F)(F)F)C(=O)c2ncccc2C4=O)CC1`, the growth was 23.6% in the assay on DU-145 prostate; 3.62% (active) with K-562 leukemia; -97.9% (active) in the assay on MALME-3M melanoma; -13.6% (active) in the assay with MDA-MB-231 breast; 44.1% with RXF 393 renal; 21.3% with SF-268 CNS. Moreover, the growth in the assay with SF-295 CNS is 28.8%; with SF-539 CNS, -32.9% (active); in the assay on UACC-257 melanoma it was -82.7% (active); in the assay on M14 melanoma, -59.9% (active); with HCT-15 colon, 1.18% (active); in the assay on HT29 colon it was 11.8%. Also, the growth with SNB-75 CNS was 82.3%; with SNB-19 CNS, 32.3%; with U251 CNS it was -17.3% (active); with PC-3 prostate it was -4.79% (active); in the assay on SK-MEL-5 melanoma, -98.6% (active); in the assay with UACC-62 melanoma, -60% (active). For the same compound, the values for the growth with LOX IMVI melanoma and with SK-MEL-28 melanoma were -8.11% (active) and 30.5%, respectively.

Take `Nc1ccc(-c2ccc3ncnc(N4CCc5cc(F)c(Cl)cc54)c3c2)cn1`: the growth is 5.3% (active) in the assay with DU-145 prostate; 12.9% in the assay with K-562 leukemia; 3.74% (active) in the assay with MALME-3M melanoma; 18.4% in the assay with MDA-MB-231 breast; -19.2% (active) with RXF 393 renal; 24% in the assay on SF-268 CNS. Moreover, the growth with SF-295 CNS was 7.68% (active); in the assay with SF-539 CNS, 24.9%; with UACC-257 melanoma, 43.1%; in the assay on M14 melanoma, 13.5%; in the assay with HCT-15 colon, 24.8%; with HT29 colon, 25.9%. In addition, the growth in the assay on SNB-75 CNS is -4.49% (active); with SNB-19 CNS it was 39.3%; with U251 CNS, 43.8%; in the assay with PC-3 prostate it was 19%; in the assay with SK-MEL-5 melanoma it was 16.6%; with UACC-62 melanoma, 15%. Also, the figures for the growth in the assay on LOX IMVI melanoma and in the assay with SK-MEL-28 melanoma were 18.7% and 41.4%, respectively.
